Assay results as given in PubChem BioAssay (NCI).
About 83,000 compounds went through this panel and 20% of them were active in at least one assay; those are over-represented in the sample as a whole.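 How to read the values: 0–100, growth inhibition (40 = 60% inhibited); 0, no net growth; -100 to 0, cell death (-40 = 40% of starting cells died; -100 = all dead).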 Calls of active or inactive are those of the source. Rule for the calls: active = growth percent below 10; inactive = the rest.

Key:
Experiment in all cases: NCI-60 one-dose screen, 48 h (100 = growth as untreated, 0 = no growth, -100 = all killed)
Details in all cases: 10 µM
[1] = tested on: DU-145 prostate
[2] = tested on: K-562 leukemia
[3] = tested on: MALME-3M melanoma
[4] = tested on: MDA-MB-231 breast
[5] = tested on: RXF 393 renal
[6] = tested on: SF-268 CNS
[7] = tested on: SF-295 CNS
[8] = tested on: SF-539 CNS
[9] = tested on: UACC-257 melanoma
[10] = tested on: M14 melanoma

Measured: growth

COc1cc(-c2nc3cc(Cl)c(Cl)cc3[nH]2)ccc1OCC(=O)NN
inactive: [1] 75.5% | [2] 31.9% | [3] 95.3% | [4] 57.8% | [5] 131% | [6] 77.6% | [7] 71.5% | [8] 80.5% | [9] 96.9% | [10] 95.1%

CNC(=O)c1cc(Oc2ccc(NC(=O)Nc3ccc(Cl)c(OC4CCCCC4)c3)c(F)c2)ccn1
inactive: [1] 65.6% | [2] 17.1% | [3] 69% | [4] 68.7% | [5] 79.4% | [6] 61% | [7] 20.5% | [8] 59.9% | [9] 23.3% | [10] 40%

COc1ccc(-c2cc(/C=C/C(=O)c3ccc(N)cc3)[nH]n2)cc1OC
active: [8] 7.79%
inactive: [1] 22.8% | [2] 24.4% | [3] 109% | [4] 38.8% | [5] 21.2% | [6] 18.8% | [7] 41% | [9] 126% | [10] 84.4%

COc1ccc(/C=C2\SC(=S)N(CCCN3CCOCC3)C2=O)c(OC)c1
inactive: [1] 100% | [2] 83.8% | [3] 118% | [4] 96.9% | [5] 108% | [6] 104% | [7] 107% | [8] 104% | [9] 102% | [10] 95.6%

CC1=CC2OC34COC3CC(OC(=O)C(F)(F)F)C4(C)C2(C)CC1 (stereo not given)
inactive: [1] 108% | [2] 120% | [3] 109% | [4] 101% | [5] 93.9% | [6] 103% | [7] 100% | [8] 98.4% | [9] 103% | [10] 96%

CC(C)c1[nH]nc2c(NCc3ccc(-c4ccccn4)cc3)nc(SCCN(C)C)nc12
active: [2] 5.19% | [3] -52.2% | [4] 1.25% | [5] -69.1% | [6] 6.37% | [7] 2.15% | [8] -43.5% | [9] -4.44% | [10] -32.9%
inactive: [1] 11.4%

COc1cc2nc(Sc3sc(N)nc3C)n(-c3ccc(Oc4ccccc4)cc3)c(=O)c2cc1OC
inactive: [1] 98.3% | [2] 78.6% | [3] 98.3% | [4] 90.1% | [5] 85.9% | [6] 102% | [7] 85.4% | [8] 81.3% | [9] 89.7% | [10] 81.6%

N#Cc1cnc2ccc(NCc3cnc[nH]3)cc2c1Nc1ccc(F)c(Cl)c1
inactive: [1] 39.5% | [2] 66.8% | [3] 110% | [4] 78% | [5] 52.8% | [6] 63.2% | [7] 94.4% | [8] 92.1% | [9] 84.3% | [10] 72.1%

FC(F)(F)c1ccc(-c2cnc(Cl)nc2NC2CCCCCC2)cc1
inactive: [1] 59.7% | [2] 11.9% | [4] 47.4% | [5] 31.3% | [6] 39.4% | [8] 75.1% | [10] 21.8%
active: [3] -42.8% | [7] -45.6% | [9] -10.3%

COc1cc2ccnc(C=O)c2cc1OC
inactive: [1] 69.8% | [2] 31.2% | [3] 58.8% | [4] 75.3% | [5] 67.6% | [6] 92% | [7] 96.5% | [8] 65.6% | [9] 83.2% | [10] 67.8%

Fc1ccc(-c2cc(C(Cl)Cl)no2)cc1
inactive: [1] 100% | [2] 128% | [3] 93.3% | [4] 95.1% | [5] 103% | [6] 100% | [7] 97.1% | [8] 106% | [9] 120% | [10] 89.3%

NC1CCC(Nc2nc(NCc3ccc(-c4ccco4)nc3)c3ncn(C4CCCC4)c3n2)CC1 (stereo not given)
active: [1] 6.46% | [2] 2.46% | [3] -40.6% | [4] 3.81% | [5] -50.5% | [6] 0.711% | [7] 0.17% | [8] -25.7% | [9] -8.84% | [10] -23.5%

CCCCc1ccc(NC(=O)N(CCCl)N=O)cc1
inactive: [1] 106% | [2] 88.1% | [3] 101% | [4] 107% | [5] 93.4% | [6] 79.3% | [7] 73.9% | [8] 82.2% | [9] 103% | [10] 99.2%

CCCC(C)c1ccc(OCCCCCCN2CCNCC2)cc1 (stereo not given)
active: [2] -34.1% | [4] -0.569% | [5] -13.3% | [7] -6.71%
inactive: [1] 38.4% | [3] 37% | [6] 70.4% | [8] 56.1% | [9] 79% | [10] 57.5%

O=[N+]([O-])c1ccc(-c2nc(Cl)c3c(n2)CCCC3)o1
inactive: [1] 31.4% | [2] 73.2% | [3] 41.4% | [4] 109% | [5] 93.8% | [6] 88.5% | [7] 115% | [8] 94.6% | [9] 82.5% | [10] 71.3%

COC(=O)[C@]12CC[C@@H](C)[C@H](C)[C@@H]1C1=CC[C@@H]3[C@@]4(C)CC(=O)[C@H](O)[C@@]5(C)COC(=C45)C[C@@]3(C)[C@]1(C)CC2
active: [1] -85.7% | [2] -24.9% | [3] -75.7% | [4] -72.5% | [5] -87.6% | [6] -67.2% | [7] -77.8% | [8] -52.1% | [9] -75.1% | [10] -66.3%

CCCc1c(C)nc2scc(-c3ccc(Cl)cc3)n2c1=O
inactive: [1] 105% | [2] 99.3% | [3] 116% | [4] 109% | [5] 92.7% | [6] 98.3% | [7] 105% | [8] 101% | [9] 110% | [10] 107%

Cc1cc(O)c(C2=NN(c3ccc(S(N)(=O)=O)cc3)C(c3ccc(N(C)C)cc3)C2)c(C)c1Cl (stereo not given)
active: [7] 6.34%
inactive: [1] 75.2% | [2] 25% | [3] 157% | [4] 103% | [5] 93.4% | [6] 72.1% | [8] 91.6% | [9] 97.6% | [10] 89.3%

Cc1cc(=O)oc2cc(OCc3cn(CC(O)CO)nn3)ccc12 (stereo not given)
inactive: [1] 103% | [2] 96.1% | [3] 109% | [4] 104% | [6] 109% | [7] 107% | [8] 95.9% | [9] 112% | [10] 106%

Cc1ccc([P+](Cc2ccc([N+](=O)[O-])cc2)(c2ccc(C)cc2)c2ccc(C)cc2)cc1
active: [3] -15% | [9] -14.6%
inactive: [1] 78.3% | [2] 11.2% | [4] 41.6% | [5] 67.2% | [6] 54.2% | [7] 45.2% | [8] 69% | [10] 19%

Clc1cc(Cl)c(Cl)c(-c2nc(-c3cccnc3)cs2)c1
inactive: [1] 37.2% | [2] 12% | [3] 28.6% | [4] 74% | [6] 85.8% | [7] 100% | [8] 81.4% | [9] 64.2% | [10] 51.8%

CN(C)c1ccc2cc(-c3cc4c(oc3=O)-c3ccccc3OC4O)c(=O)oc2c1 (stereo not given)
active: [2] -55.8% | [3] -59.3% | [4] -39.8% | [7] -56.4% | [10] -47.8%
inactive: [1] 11% | [6] 56.9% | [8] 19% | [9] 42.9%

CN(C)CCCN1c2ccccc2Sc2ccc(C(F)(F)F)cc21
active: [2] -46.2% | [3] -80.6% | [4] 4.03% | [7] -2.18% | [8] 3.74% | [9] 6.53% | [10] -84.6%
inactive: [1] 50.3% | [6] 16.8%

CCOC(=O)[C@@H]1[C@H](c2ccccc2)[C@H]([N+](=O)[O-])[C@H](c2cn(-c3ccccc3)nc2C)N1Cc1ccccc1
inactive: [1] 94.4% | [2] 61.4% | [3] 81% | [4] 68.2% | [5] 69.9% | [6] 68.4% | [7] 81.8% | [8] 81.7% | [9] 64.2% | [10] 76.5%

COc1ccc(-c2nc3sc(-c4ccccc4)c(-c4ccccc4)n3c2/C=C/c2ccc(F)cc2)cc1
inactive: [1] 103% | [2] 107% | [3] 96.6% | [4] 86.7% | [5] 89.4% | [6] 97.8% | [7] 97% | [8] 92.1% | [9] 99% | [10] 83.1%

O=C(O)CCCN1C(=O)NC2(C1=O)c1ccccc1-c1ccccc12
inactive: [1] 105% | [2] 99% | [3] 97.3% | [4] 107% | [5] 101% | [6] 95.3% | [7] 95.2% | [8] 99.7% | [9] 91.2% | [10] 103%

CC(=O)OC1Oc2ccccc2-c2oc(=O)c(-c3cc(=O)oc4cc(O)ccc34)cc21 (stereo not given)
inactive: [1] 78.3% | [2] 33.2% | [3] 68.9% | [4] 86.3% | [6] 97.1% | [7] 73.6% | [8] 89% | [9] 80.1% | [10] 72.1%

O=C(NC1CCCC1)c1ccc(N2CCC(NCc3cccc(C(F)(F)F)c3)CC2)cc1
inactive: [1] 91.2% | [2] 38% | [3] 70.3% | [4] 78.1% | [5] 79.1% | [6] 90.3% | [7] 96.3% | [8] 97.6% | [9] 91.3% | [10] 77.5%
